Most compounds without a hit are left out; they make up all but 4.8% or so of the library.
USP1 inh = USP1/UAF1 (human) deubiquitinase inhibition | O94782 | recombinant USP1/UAF1, Ub-Rhodamine cleavage fluorescence | Potency, µM (highest dose often 57.1 µM), for inactives: top-dose activity change, negative = inhibition, usual class: inhibitors | 0.23% of 390,000 active; further: potency means the concentration at half of the fitted maximal effect; on the % scale 0 is the no-effect control and ±100 the full control effect; nearly all actives have a fitted effect of over 60% in size
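In this screen, compounds sit with the deubiquitinase complex (1nM) for 15 min at room temperature before Ub-Rho is added at 150nM final. Fluorescence rise is then followed for 6 reads every 60 seconds.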
ATXN viability = cell viability loss in ATXN counter-screen. 0.49% of 400,000 active. S2 cells (HEK-293 line with an ATXN2-luciferase reporter) viability, CellTiter-Fluor protease fluorescence, 24 h. Potency, µM (doses to about 56.7 µM), hits mostly cytotoxic; further: potency means the concentration at half of the fitted maximal effect; nearly all actives have a fitted effect of over 40% in size
ATXN2 expr inh = inhibitors of ATXN2 expression; Potency, µM (highest dose often 57 µM), without a hit: at the top dose activity change, negative = inhibition, actives largely listed as inhibitors; HEK-293 ATXN2-luciferase reporter, luminescence, 24 h; 0.72% of 360,000 active; further: potency means the concentration at half of the fitted maximal effect; on the % scale 0 is the no-effect control and ±100 the full control effect; nearly all actives have a fitted effect of over 55% in size
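ATXN2-luciferase reporter cells (luciferase flanked by upstream and downstream ATXN2 gene portions) were treated 24 h at 37 °C with compounds at up to 57 uM. SteadyGlo luminescence gave expression; GF-AFC fluorescence gave viability.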
IL-1B inflam inh = inhibitors of inflammasome signaling (IL-1 beta secretion); 4.7% of 360,000 active; THP-1 LPS/ATP IL-1B secretion, AlphaLISA, 16 h; active compounds read low; activity change, % at 57.5 µM; in the data active means activity change below about -50%; inconclusive means mostly about -30% to -49%; further: on the % scale 0 is the no-effect control and ±100 the full control effect
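THP-1 cells pretreated 1 hr with compounds (up to 57.5 uM final), then stimulated with LPS (250 ng/mL final) plus ATP (1.25 mM final); secreted IL-1B measured by AlphaLISA after 16 hr, decreased signal indicating inhibition.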
USP2a block = blocks human ubiquitin-specific protease USP2a; USP2 core, Ub-CHOP2 coupled fluorogenic reporter, 485/531; Potency, µM (series often up to 38.3 µM), inactives show at the highest dose activity change, negative = inhibition, actives largely listed as inhibitors; AID 463254; O75604; 0.01% of 330,000 active;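 further: potency means the concentration at half of the fitted maximal effect; plate controls were DMSO wells for no effect and full inhibition by NEM control for full effect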
Target sequence (O75604 whole entry, looked up): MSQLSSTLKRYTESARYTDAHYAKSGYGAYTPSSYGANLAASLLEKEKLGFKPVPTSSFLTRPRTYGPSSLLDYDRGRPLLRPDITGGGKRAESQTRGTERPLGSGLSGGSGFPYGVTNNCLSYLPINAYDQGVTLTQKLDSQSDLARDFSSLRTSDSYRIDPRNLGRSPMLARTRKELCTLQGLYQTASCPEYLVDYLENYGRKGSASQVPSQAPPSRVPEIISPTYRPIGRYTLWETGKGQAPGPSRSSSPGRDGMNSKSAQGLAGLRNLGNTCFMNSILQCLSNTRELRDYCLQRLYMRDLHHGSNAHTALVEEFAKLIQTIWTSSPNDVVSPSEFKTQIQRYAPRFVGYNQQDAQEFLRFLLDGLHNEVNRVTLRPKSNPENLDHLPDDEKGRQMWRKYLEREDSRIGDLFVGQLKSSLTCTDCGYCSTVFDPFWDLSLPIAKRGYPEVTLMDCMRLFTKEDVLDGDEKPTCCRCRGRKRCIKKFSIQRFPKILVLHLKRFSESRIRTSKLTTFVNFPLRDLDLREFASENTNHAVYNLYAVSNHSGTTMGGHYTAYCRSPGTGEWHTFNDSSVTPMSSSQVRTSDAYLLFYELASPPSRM
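Cell-free coupled assay: 10nM USP2 core preincubated 30min RT with compound in Tris-HCl pH 8.0/CaCl2/CHAPS buffer, then 25nM Ub-CHOP2 and 25nM reporter substrate; fluorescence (Ex 485/Em 531) read after 60min RT, normalized to NEM inhibition, concentration-response curves fitted.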
Numbers without * were called inactive; i = inactive; ? = inconclusive; . = no result shown; ! = a repeat was not active; [ ] = another dose, or the depositor's remark. Unless noted, the call rests on the fitted dose curve; in most records, active means well fitted curve in the direction sought with a large enough effect; inconclusive means small, poorly fitted or top-dose-only effect, or another doubt; inactive means no such curve, though single readings can be large; an effect the other way counts as inactive or inconclusive.

SMILES	USP1 inh	ATXN viability	ATXN2 expr inh	IL-1B inflam inh	USP2a block
CCOc1ccc(C(=O)N(Cc2cc(OC)c(OC)c(OC)c2)c2ccccn2)cc1	-22%	?	-6%	.	.
COc1cc(/C=N/Nc2nc3ccccc3[nH]c2=O)ccc1O	1%	i	-19%[11.3 µM]	5	0%
COc1ccnc2[nH]cc(C(=O)C(=O)N3CCN(C(=O)c4ccccc4)C[C@@H]3C)c12	.	.	-1%	.	.
CSc1ccc(CN2CCC2(C)C(=O)Nc2cccc(NS(C)(=O)=O)c2)cc1 (centres undefined)	.	i	-7%	0	.
CCN(CC)CCCN(C(=O)c1ccco1)c1nc(-c2ccc(Cl)cc2)cs1	-24%	i	0%	-67*	-1%
NC(=O)c1ccccc1NC(=O)c1ccccc1Cl	-13%	i	.	-2	8%
COc1ccc(CN(CCC(c2ccc(F)cc2)C2CCOC(C)(C)C2)C(=O)c2ccco2)cc1 (centres undefined)	-19%	i	-21%[11.3 µM]	-103*	-9%
COc1ccc(-n2c(NC(=O)c3ccc(Br)o3)c(C#N)c3nc4ccccc4nc32)cc1	.	.	.	.	0%
COc1ccc([N+](=O)[O-])cc1NCc1ccccc1C	-16%	i	-26%	-16	-1%
COc1cc(/C=C/C(=O)Nc2cccc(S(=O)(=O)N3CCOCC3)c2)ccc1OCC#N	-13%	i	-33%	-54*	-2%
O=C(CSC1=NC2(CCCCC2)N=C1c1ccccc1)Nc1ccc2c(c1)OCCO2	-9%	i	1%	-80*	0%
CC(=O)N[C@@H](C)C(=O)NCC1Cc2cccc(-c3ccccc3C(F)(F)F)c2O1 (some centres undefined)	.	i	.	.	.
O=C(NCc1ccccc1Cl)C1CCCN1C(=O)Nc1ccccc1 (centres undefined)	-24%	i	-1%	9	1%
CCCC(=O)N1CCN(c2ccc(NC(=S)NC(=O)c3cccc(C)c3)cc2)CC1	-22%	?	?	-65*	1%
Cc1cccc2cc(CN(Cc3cccs3)Cc3nnnn3Cc3ccccc3)c(=O)[nH]c12	?	?	-37%	-50*	-1%
CCCc1c(C(=O)N/N=C/C(C)=C/c2ccccc2)nnn1-c1nonc1N	-14%	i	-7%	-19	3%
Cc1noc(/C=C/c2cccnc2)c1[N+](=O)[O-]	-26%	?	?	-94*	3%
COC(=O)c1c(C)n(-c2ccccc2)c2ccc(O)cc12	-4%	i	6%	23	0%
CCc1ccc(C(=O)C(C)OC(=O)c2nn(C)c(=O)c3ccccc23)cc1 (centres undefined)	-5%	i	1%	2	-1%
Nc1ncnc2c1c(-c1cccc(OCc3ccccc3)c1)cn2C1CC(CN2CCCC2)C1 (centres undefined)	.	.	31µM*	.	.
O=C(Nc1ccccc1)Nc1cc(OCC(F)(F)F)cc(OCC(F)(F)F)c1	-23%	i	-10%[11.3 µM]	-103*	-1%
CC1=Nc2ccccc2/C1=C/c1c(C)[nH]c2ccccc12	-1%	i	-18%	-72*	.
Cc1ccc(-c2ccnc(-n3ncc(C(=O)NCCN4CCOCC4)c3C3CC3)n2)o1	.	i	.	.	.
CC(Sc1ccc(S(=O)(=O)N2CCOCC2)cn1)c1ccccc1Cl (centres undefined)	-11%	i	-29%	-3	3%
CCCCCCCCCCCCCCCC[N+](C)(C)Cc1ccc(F)cc1	-26%	i	?	-74*	.
SMILES	USP1 inh	ATXN viability	ATXN2 expr inh	IL-1B inflam inh	USP2a block
CCN(CC)S(=O)(=O)c1ccc(/C=C/C(=O)OCC(=O)NCc2cccs2)cc1	-11%	i	.	11	1%
Cc1ccc(NC(=O)Cc2csc(-c3ccccc3)n2)cc1F	-24%	i	4%	-80*	1%
COc1ccc(C)cc1N1CC(C(=O)Nc2ccccc2C(=O)NC2CC2)CC1=O (centres undefined)	-16%	i	.	9	-1%
CC1CCCN(c2sc(S(C)(=O)=O)nc2S(=O)(=O)c2ccc(Cl)cc2)C1 (centres undefined)	-16%	i	-16%	-71*	2%
CCOc1ccc(CCNC(=O)CS(=O)(=O)Cc2nc(-c3ccccc3F)oc2C)cc1	-15%	i	-30%	-61*	0%
C=CCOc1ccc(Br)cc1CNCCCN1CCOCC1	-20%	?	-19%	-62*	2%
CCOC(=O)Cn1cc(C#N)c2ccccc21	-12%	i	2%	-8	0%
Cc1ccc(S(=O)(=O)N2CCCCC2CCNC(=O)C(=O)NCC2CCCO2)cc1 (centres undefined)	5%	i	6%	?	2%
COc1cccc2cc(C(=O)N3CC(C)OC(C)C3)c(=O)oc12 (centres undefined)	0%	i	-19%	-13	3%
COc1ccc(Nc2cc(C)nc3ccc(C)cc23)cc1	-3%	?	.	-21	.
Cc1cc(-c2ccccc2)nc(N/N=C/c2ccc([N+](=O)[O-])cc2)n1	-9%	i	-29%	-87*	1%
C=CCN1C(=O)N/C(=C/c2ccc(N3CCOCC3)o2)C1=O	.	.	.	.	5%
CC(=O)c1c(NCc2ccccc2)nc(=O)n(-c2ccccc2)c1C	-19%	i	46%	0	-4%
CC(=O)Nc1ccc(NC(=O)C(C)OC(=O)c2ccccc2NS(=O)(=O)c2cccs2)cc1 (centres undefined)	-13%	i	-12%	16	0%
CCCc1nc(SCC(=O)N2CCCC2)c2ccccc2n1	-11%	i	12%	1	1%
COc1ccc(C)cc1S(=O)(=O)N1CCN(C(=O)c2ncoc2-c2ccc(C)cc2)CC1	2%	i	-2%	-53*	0%
Cc1ccc2nc(N(CCCN(C)C)C(=O)c3sc4ccccc4c3Cl)sc2c1	-15%	?	?	-91*	-9%
CN(CCc1ccccc1)C(=O)c1ccc(NC(=O)Cc2ccc(NC(=O)C3CCN(C(=O)C4CC4)CC3)cc2)cc1	-18%	i	4%	-56*	.
C/C(=N\Nc1nc2ccccc2[nH]1)c1cc2ccccc2o1	?	.	10%	-95*	3%
Cc1cc(C)n(-c2nc(NCc3cccnc3)c3c4c(sc3n2)COC(C)(C)C4)n1	-16%	i	14%	?	-1%
Cc1ccc(-c2cc3cccc[n+]3cc2-c2ccc(C)cc2)cc1	-1%	?	-39%	-88*	2%
CC1=C(C(=O)O)N2C(=O)[C@@H](NC(=O)[C@@H](N)c3ccccc3)[C@@H]2SC1	.	i	.	.	.
CCOC(=O)N/N=C/c1ccc(N(CC)CC)cc1O	-15%	i	15%	8	3%
O=S1(=O)CC(O)C(O)CS1 (centres undefined)	.	i	-5%	2	.
CCOc1ccc(C2C(=O)N(C3CCCCCC3)CC(=O)N2CCc2ccccc2)cc1OC (centres undefined)	1%	.	.	.	.

Bioassay records deposited in PubChem by National Center for Advancing Translational Sciences (NCATS).
